Reference: PubChem BioAssay AID588719 (Southern Research Specialized Biocontainment Screening …, 2011)
Hit rate of the full screen: of about 1,500 compounds, about 920 (61%) were called active. How the calls were made is not given here. The set was probably picked from earlier hits. The list shows a part of the results. Results with a measured potency or affinity are listed apart.

Assay: Vero 76 cell cytotoxicity, dose response, cytotoxicity control for VEEV inhibitor project (AID 588719)
Conditions: Vero 76 cells viability, cytotoxicity counter-screen; series mostly up to 25 µM
In the case of `C=CCn1c(SCC(=O)NNC(=O)Nc2cccc(Cl)c2)nnc1-c1ccccc1`, the outcome is reported as “inactive”. For `NS(=O)(=O)c1cccc(NC(=O)CN2C(=O)C(=O)N(Cc3ccccc3)C2=O)c1`, the outcome was “inactive”. For `O=C(COC(=O)COc1ccccc1)Nc1ccc(Br)cc1F`, the outcome was “inactive”. For `CN(CCC#N)C(=O)COC(=O)c1ccc2[nH]c3c(c2c1)CCCC3`, the outcome was “inactive”. For `Cc1ccc([C@H]2C[C@H](n3cc(-c4ccc(F)cc4)nn3)[C@@H](O)CN2CC2CCCCC2)cc1`, the outcome was “inactive”. With `Cc1nc(-c2ccccc2)sc1C(=O)/C=C/c1ccccc1` the outcome was “inactive”. With `O=C(Nc1ncc(Cc2ccccc2Cl)s1)C1CCCO1` (stereo not drawn) the outcome was “inactive”. With `Cc1nc(S/C(C(=O)O)=C2/C(=O)Nc3ccccc32)n[nH]1` the outcome was “inactive”. In the case of `O=C1Nc2cc3c(cc2C1=O)sc1ccccc13`, the outcome is reported as “inactive”. For `O=C(C=Cc1cccs1)c1cccs1`, the outcome was “inactive”. For `CN1C[C@H](CNC(=O)OCc2ccccc2)C[C@@H]2c3cccc4c3c(cn4C)C[C@H]21`, the outcome was “inactive”. For `Cc1ccc2c(c1)cc(C(=O)NCc1ccccc1)n2C`, the outcome was “inactive”. For `CCn1c(O)c(/C=N/NC(=O)c2ccccc2)c(=O)[nH]c1=S`, the outcome was “inactive”. In the case of `COc1ccc(/C=N/NC(=O)c2cccnc2)cc1COc1ccc(NC(C)=O)cc1`, the outcome is reported as “inactive”. In the case of `O=[N+]([O-])c1cccc(-c2c[n+]3c(n2-c2ccccc2)SCC3)c1`, the outcome is reported as “inactive”. For `COc1cc(/C=C2/SC(=S)N(CCC(=O)N3CCN(C)CC3)C2=O)cc(OC)c1OC`, the outcome was “inactive”. In the case of `COCCN(Cc1nc(-c2ccc(-c3ccccc3)cc2)oc1C)C(C)C`, the outcome is reported as “inactive”. With `COc1cccc(NC(=S)N(CCCN2CCCC2)Cc2cccn2Cc2ccc(Cl)cc2)c1` the outcome was “inactive”. With `O=C(Cc1c[nH]c2ccccc12)Nc1nnc(C2CC2)s1` the outcome was “inactive”. With `COc1ccc(NC(=O)[C@H](Cc2c[nH]c3ccccc23)NC(=O)[C@@H]2Cc3ccccc3CN2)cc1` the outcome was “inactive”. For `O=C1C2CCCN2C(c2ccccc2)N1c1ccc(Cl)cc1` (stereo not drawn), the outcome was “inactive”. With `CC(=O)c1c(C)cc(C)c(CSc2nc(C)cc(=O)[nH]2)c1C` the outcome was “inactive”. With `CCc1ccc([C@@H]2C[C@H]3[C@@H](CN2S(=O)(=O)c2ccc(C)cc2)C(=O)C[C@@H](c2ccc(Cl)cc2)N3S(=O)(=O)c2ccccc2C)cc1` the outcome was “inactive”. In the case of `Cc1cc2nc(/N=C(\N)NC(=O)C(C)C)nc(C)c2cc1C`, the outcome is reported as “inactive”. For `O=c1c2ccccc2[nH]c(=S)n1CCCN1CCN(c2ccccc2)CC1`, the outcome was “inactive”. In the case of `O=c1c2ccccc2[nH]c(=S)n1CCCN1CCN(c2ccccc2F)CC1`, the outcome is reported as “inactive”. In the case of `COc1ccc(S(=O)(=O)Nc2ccc3c(c2)C(=O)N([C@H](C)CO)C[C@H](C)[C@@H](CN(C)C(=O)Nc2ccc(C(F)(F)F)cc2)OCCCC[C@H](C)O3)cc1`, the outcome is reported as “inactive”. In the case of `c1ccc(CCNc2ccc3c(c2)Cc2ccccc2-3)nc1`, the outcome is reported as “inactive”. With `Cc1cc2ccc3ccccc3c2cc1CN(C)C` the outcome was “inactive”. In the case of `Cc1cccc(C(=O)Nc2ccccc2SCC2CSc3nc4ccccc4c(=O)n32)c1` (stereo not drawn), the outcome is reported as “inactive”. In the case of `O=C(CC1C(=O)NC2CCCCC2N1C(=O)c1ccc([N+](=O)[O-])cc1)Nc1ccccc1` (stereo not drawn), the outcome is reported as “inactive”. In the case of `CC(=O)C1C(N2CC2)CC2C3CCC4=CC(=O)CCC4(C)C3CCC21C` (stereo not drawn), the outcome is reported as “inactive”. In the case of `CN1CCN(/N=C/c2ccc(N(c3ccccc3)c3ccccc3)cc2)CC1`, the outcome is reported as “inactive”. In the case of `OC1(c2cccs2)CN(c2ccc(Br)cc2)C2=[N+]1CCCS2` (stereo not drawn), the outcome is reported as “inactive”. For `Nc1ccccc1/C=C/c1ccccc1N`, the outcome was “inactive”. For `CN(C)CCC(=O)C(Cc1ccccc1)c1ccccc1` (stereo not drawn), the outcome was “inactive”. For `Cc1nn(-c2ccccc2)nc1C(=O)Nc1nnc(C(F)(F)F)s1`, the outcome was “inactive”. For `COc1ccccc1NC(=O)c1nc(S(=O)(=O)Cc2ccccc2)ncc1Cl`, the outcome was “inactive”. With `CCCc1nnc(NC(=O)c2nc(S(=O)(=O)Cc3ccc(C)cc3)ncc2Cl)s1` the outcome was “inactive”. With `Cc1ccc(C)c(NS(=O)(=O)c2ccc(-n3cccn3)cc2)c1` the outcome was “inactive”. For `Cc1ccccc1-c1n[nH]c(=S)n1/N=C/c1ccc(-c2ccccc2Br)o1`, the outcome was “inactive”. In the case of `O=C(COC(=O)c1ccc(Br)o1)NCc1ccc(Cl)cc1`, the outcome is reported as “inactive”. In the case of `Cc1noc(C)c1NC(=O)N(C)C[C@H]1OCc2cnnn2CCCC(=O)N([C@H](C)CO)C[C@@H]1C`, the outcome is reported as “inactive”. For `CC(C)(C)C(=O)Nc1sc(-c2ccccc2)cc1C(=O)O`, the outcome was “inactive”. For `Nc1cc[n+](CC(=O)c2ccc3c(c2)OCCO3)cc1`, the outcome was “inactive”. In the case of `CN(C)c1ccc(C(=O)c2ccc(N(C)C)c3ccccc23)cc1`, the outcome is reported as “inactive”. For `O=C(OCC(=O)N1CCOCC1)c1ccc2[nH]c3c(c2c1)CCCC3`, the outcome was “inactive”. For `COc1ccc(-n2c(O)c(C=NCCN(C)C)c(=O)[nH]c2=O)cc1`, the outcome was “inactive”. In the case of `O=C(Nc1ccc(N2CCCCC2)c(Cl)c1)c1cccnc1`, the outcome is reported as “inactive”. For `Cc1c(O)c2ccccc2oc1=O`, the outcome was “inactive”. For `CC1=C(C(=O)N2CCOCC2)CC(CC(=O)NC2CCCCC2)C(=O)N1Cc1ccc(C(C)(C)C)cc1` (stereo not drawn), the outcome was “inactive”. In the case of `COc1ccc(C2CC(=O)C3=C(C2)NC(C)=C(C#N)C3c2ccc(N(C)C)cc2)cc1` (stereo not drawn), the outcome is reported as “inactive”. In the case of `CC(=O)/C(C#N)=C1\NC(=O)C(Cc2ccccc2)S1` (stereo not drawn), the outcome is reported as “inactive”. With `COc1ccc(O)c(CN2CCCC(C(=O)Nc3cccc(-n4cccn4)c3)C2)c1` (stereo not drawn) the outcome was “inactive”. In the case of `CCc1nc(CN2CCCC(C(=O)Nc3ccc(-c4cccc(OC)c4)cc3)C2)c(C)[nH]1` (stereo not drawn), the outcome is reported as “inactive”. In the case of `CN(c1ccc(OCC(=O)Nc2ccccc2C(=O)O)cc1)S(=O)(=O)c1ccc(Cl)cc1`, the outcome is reported as “inactive”. In the case of `COc1ccc(-c2csc(NC(=S)NC(=O)c3cccs3)n2)cc1Br`, the outcome is reported as “inactive”. In the case of `Cc1nn(Cc2c(Cl)cccc2Cl)c(C)c1NC(=O)c1cc(C(C)C)on1`, the outcome is reported as “inactive”. With `O=c1[nH]c(SCc2nc3c(cnn3-c3ccccc3)c(=O)[nH]2)nc2ccccc12` the outcome was “inactive”. With `CCN(CC)P(=O)(NC(=O)C(Cl)(Cl)Cl)N(CC)CC.[Cl-].[Cl-].[Cl-].[Nd+3]` the outcome was “inactive”. For `Cc1nc(/C(N)=N/OC(=O)c2ccccc2Cl)c(C(F)(F)F)o1`, the outcome was “inactive”. In the case of `C/C(N)=C(/C#N)C(=O)CSc1nnc(-c2ccc(OC(F)F)cc2)o1`, the outcome is reported as “inactive”. With `COc1ccc(NC(=O)N(C)C[C@H]2Oc3cc(Br)ccc3S(=O)(=O)N([C@H](C)CO)C[C@@H]2C)cc1` the outcome was “inactive”. In the case of `Cc1[nH]c(=S)[nH]c(=O)c1Cc1c(O)ccc2ccccc12`, the outcome is reported as “inactive”. For `CN(C)C1CCc2[nH]c3c(F)cc(F)cc3c2C1` (stereo not drawn), the outcome was “inactive”. With `COc1ccc2c(c1)c(CCN)c(C)n2Cc1ccccc1` the outcome was “inactive”. In the case of `Cc1ccc2nc(-c3ccc(NS(=O)(=O)c4c(C)n(C)c(=O)n(C)c4=O)cc3)sc2c1`, the outcome is reported as “inactive”. With `COc1cc(NC(=O)C2=C(C)OCCS2)c(Cl)cc1C(=O)NCCCN1CCCC(C)C1` (stereo not drawn) the outcome was “inactive”. In the case of `Cc1nn2c(NCCN(C)C)c3c(nc2c1-c1ccccc1)CCC3`, the outcome is reported as “inactive”. In the case of `CCOC(=O)C(C(=O)OCC)C(c1ccccc1)N1CCN(c2ccccc2)CC1` (stereo not drawn), the outcome is reported as “inactive”. In the case of `OC1(c2cccs2)CN(c2ccc(Cl)cc2)C2=[N+]1CCCC2` (stereo not drawn), the outcome is reported as “inactive”. For `Cc1cn([C@H]2C[C@H](O)[C@@H](CCC(=O)NCc3ccc(N(C)C)cc3)O2)c(=O)[nH]c1=O`, the outcome was “inactive”. In the case of `CC(C)=CCN1CCN(Cc2nc(C(C)C)cs2)CC1CCO` (stereo not drawn), the outcome is reported as “inactive”. In the case of `N=C1C(c2nc(-c3ccc(Cl)cc3)cs2)=C(O)CN1CCCN1CCOCC1`, the outcome is reported as “inactive”. For `O=C1C(=Cc2ccccc2O)SC(=S)N1CCCN1CCOCC1`, the outcome was “inactive”. With `COCCNC(=O)CCCn1c(=O)c2cc(OC)c(OC)cc2n(CC(=O)Nc2ccc(C)c(F)c2)c1=O` the outcome was “inactive”. With `CC(C)(C)c1cc(NC(=O)c2cc(F)c(F)c(F)c2F)no1` the outcome was “inactive”. For `CCN(Cc1ccncc1)C(=O)c1ccccc1NS(=O)(=O)c1ccc(Br)cc1`, the outcome was “inactive”. With `COc1cc(OC)cc(C(=O)NCC(=O)OCC(=O)NC2CCCc3ccccc32)c1` (stereo not drawn) the outcome was “inactive”. In the case of `COc1cc(OC)cc(C(=O)NCCSc2c[nH]c3ccccc23)c1`, the outcome is reported as “inactive”. For `O=C(/C=C/c1ccccc1)c1ccccc1`, the outcome was “inactive”. For `Cc1ccc(C(=O)/C=C/c2ccccc2)o1`, the outcome was “inactive”. For `COc1ccc(C(=O)NCC(=O)NCc2ccc3c(c2)OCO3)cc1[N+](=O)[O-]`, the outcome was “inactive”. In the case of `O=C(COC(=O)c1ccc(O)cc1)Nc1ccc2c(c1)OCO2`, the outcome is reported as “inactive”. With `CCOc1ccccc1OCCC(=O)N1CCN(S(=O)(=O)c2ccccc2[N+](=O)[O-])CC1` the outcome was “inactive”. For `CCCOc1ccc(Oc2nc(-c3ccncc3)nc3ccccc23)cc1`, the outcome was “inactive”. For `COc1ccccc1[C@]1(C)ON(c2ccccc2C(F)(F)F)C1=O`, the outcome was “inactive”. With `[O-][n+]1onc2c1CCc1[nH]c(-c3ccccc3)nc1-2` the outcome was “inactive”. With `COc1ccc(C=CC(=O)c2c(OC)cc(OC)c(OC)c2O)cc1` the outcome was “inactive”. With `COc1ccc(/C=C/C(=O)c2cc3cccc(OC)c3oc2=O)cc1` the outcome was “inactive”. With `CCOC(=O)NNc1cc(C(F)(F)F)ccn1` the outcome was “inactive”. With `Cc1ccc(C(=O)Nc2ccccc2SCC2CSc3nc4ccccc4c(=O)n32)cc1` (stereo not drawn) the outcome was “inactive”. With `COc1cc2c(cc1NC(=O)c1ccc(C(C)(C)C)cc1)CCCC2` the outcome was “inactive”. With `Cc1ccc(C(C)C)cc1OCC(=O)Nc1nnc(C2CC2)s1` the outcome was “inactive”. With `O=c1oc2ccccc2cc1-c1csc(Nc2ccc(O)cc2)n1` the outcome was “inactive”. For `COc1cccc(NC(=O)c2ncc(Cl)c(Cl)c2Cl)c1`, the outcome was “inactive”. With `CCOC(=O)c1ccccc1NC(=O)c1cn(CC)c2nc(C)ccc2c1=O` the outcome was “inactive”. With `COc1ccc(CCn2c(-c3ccco3)nc3ccccc3c2=O)cc1OC` the outcome was “inactive”. With `CCOc1ccccc1C(=O)NC(C(=O)OCn1nnc2ccccc2c1=O)C(C)C` (stereo not drawn) the outcome was “inactive”. In the case of `CCN1CCN(CCCNC(=O)C2CCCN(c3nc4c(C)cc(C)cc4s3)C2)CC1` (stereo not drawn), the outcome is reported as “inactive”. In the case of `CCOC(=O)c1c(NC(=O)c2c(-c3ccccc3)noc2C)sc(C)c1-c1ccccc1`, the outcome is reported as “inactive”. For `COC(=O)c1c(-c2ccccc2)csc1NC(=O)c1c(-c2ccccc2)noc1C`, the outcome was “inactive”. For `CCCOc1ccc(C(=O)NNC(=S)NC(=O)c2cc(-c3ccc(Cl)cc3)nc3ccccc23)cc1`, the outcome was “inactive”.
